Results published in PubChem BioAssay (NCATS).
Records with an inconclusive call do not appear. Active and inactive are the calls of the source. Unless noted, calls come from the whole dose curve; as a rule, active = well fitted curve in the direction sought with a large enough effect; inconclusive = small, poorly fitted or top-dose-only effect, or another doubt; inactive = no such curve, though single readings can be large; an effect the other way counts as inactive or inconclusive.

What was measured:
[1] = target: phosphoglycerate mutase (Leishmania major) (UniProt Q4Q090); assay: qHTS Validation Assay to Find Inhibitors of Phosphoglycerate Mutase (AID 504548); details: Potency: inhibition qHTS;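 note: end-point luminescence from Kinase-GloPlus after the PGAM reaction; series mostly up to about 58 µM; % is set by controls: 0 for no effect and ±100 for the full control effect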
Chain of phosphoglycerate mutase (Leishmania major) (Q4Q090 1-553): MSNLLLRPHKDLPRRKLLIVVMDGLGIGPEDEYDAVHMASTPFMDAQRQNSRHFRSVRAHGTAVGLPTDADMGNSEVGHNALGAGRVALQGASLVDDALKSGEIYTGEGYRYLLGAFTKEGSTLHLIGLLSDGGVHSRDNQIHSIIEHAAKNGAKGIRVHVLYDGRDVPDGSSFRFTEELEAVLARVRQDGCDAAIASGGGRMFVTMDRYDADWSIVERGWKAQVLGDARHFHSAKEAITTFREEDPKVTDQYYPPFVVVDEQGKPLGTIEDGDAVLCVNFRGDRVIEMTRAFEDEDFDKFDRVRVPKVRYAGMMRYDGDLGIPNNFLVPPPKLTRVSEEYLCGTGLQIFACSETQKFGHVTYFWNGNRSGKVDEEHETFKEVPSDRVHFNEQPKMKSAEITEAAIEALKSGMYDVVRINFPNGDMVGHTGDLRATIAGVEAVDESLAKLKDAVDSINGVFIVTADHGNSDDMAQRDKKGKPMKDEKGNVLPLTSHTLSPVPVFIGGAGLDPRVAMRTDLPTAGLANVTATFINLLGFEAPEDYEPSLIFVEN
Summary of the method: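 L. major PGAM (1.25nM final) was added to substrate buffer and pinned compound, incubated 45 minutes at room temperature, then Kinase-GloPlus added; luminescence read after 10 minutes. Buffer: 100 mM TEA pH 7.6, 5 mM MgCl2, 0.01% Tween-20.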

[2] = target: Ubiquitin carboxyl-terminal hydrolase 1 (Homo sapiens) (UniProt O94782); assay: Inhibitors of USP1/UAF1: Pilot qHTS (AID 504865); note: nearly all actives have a fitted effect of over 35% in size; note: potency is the fitted concentration of half-maximal effect
Chain of Ubiquitin carboxyl-terminal hydrolase 1 (Homo sapiens) (O94782 whole entry, looked up): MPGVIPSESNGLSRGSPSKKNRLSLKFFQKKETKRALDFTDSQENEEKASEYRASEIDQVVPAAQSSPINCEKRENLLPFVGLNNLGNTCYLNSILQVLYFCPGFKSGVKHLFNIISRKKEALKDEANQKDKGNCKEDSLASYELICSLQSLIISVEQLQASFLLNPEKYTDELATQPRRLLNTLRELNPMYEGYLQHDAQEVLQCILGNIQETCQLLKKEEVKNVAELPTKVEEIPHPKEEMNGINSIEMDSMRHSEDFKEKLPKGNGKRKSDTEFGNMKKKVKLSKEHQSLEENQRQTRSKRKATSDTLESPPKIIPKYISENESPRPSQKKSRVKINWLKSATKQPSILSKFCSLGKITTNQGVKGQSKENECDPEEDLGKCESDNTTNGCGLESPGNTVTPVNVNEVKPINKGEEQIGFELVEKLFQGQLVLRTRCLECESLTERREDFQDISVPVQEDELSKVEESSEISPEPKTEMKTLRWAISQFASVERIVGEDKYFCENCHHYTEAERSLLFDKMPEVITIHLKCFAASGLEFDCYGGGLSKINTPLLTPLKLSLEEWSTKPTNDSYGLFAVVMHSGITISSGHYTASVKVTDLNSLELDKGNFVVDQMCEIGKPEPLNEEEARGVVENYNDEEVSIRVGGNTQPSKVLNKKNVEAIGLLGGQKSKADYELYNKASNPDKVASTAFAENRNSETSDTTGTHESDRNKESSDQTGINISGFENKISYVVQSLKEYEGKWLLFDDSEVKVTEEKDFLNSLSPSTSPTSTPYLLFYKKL
Summary of the method: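 USP1/UAF1 complex (1nM) preincubated with compound 15 min at room temperature, then Ub-Rho substrate (150nM final) added. Fluorescence read kinetically at 480/540 nm, 6 reads every 60 seconds. Buffer: 50mM HEPES pH 7.8, 0.5mM EDTA, 0.1 mg/ml BSA, 1mM TCEP, 0.01% Tween-20.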

[3] = qHTS for Inhibitors of ATXN expression: Validation of Cytotoxic Assay (AID 588349); note: potency is the fitted concentration of half-maximal effect
Summary of the method: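 Cytotoxicity counter-screen: ATP-based luminescent viability (CellTiter Glo) after 72 hr exposure of HEK293 cells to a compound titration at 37 degrees C.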

[4] = qHTS for Inhibitors of ATXN expression: Validation (AID 588378); note: nearly all actives have a fitted effect of over 75% in size; note: potency is the fitted concentration of half-maximal effect
Summary of the method: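 Luminescence from an ATXN2-FFLuc reporter in HEK293 cells served as read-out after 24 h compound treatment at 37 degrees C; CellTiter-Fluor fluorescence was recorded first to assess viability.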

[5] = target: Glucocorticoid receptor (Homo sapiens) (UniProt P04150); assay: qHTS assay for small molecule agonists of glucocorticoid receptor signaling (AID 588532; active = well fitted curve in the direction sought with a large enough effect in the signal ratio, with a control signal flat; the % refers to the signal ratio;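 note: 100% = dexamethasone at 0.1 µM and 0% = DMSO only wells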); details: HeLa MMTV-bla, beta-lactamase ratio, agonist, 18 h; stronger effect = higher value; percent of dexamethasone control, DMSO zero
Chain of Glucocorticoid receptor (Homo sapiens) (P04150 whole entry, looked up): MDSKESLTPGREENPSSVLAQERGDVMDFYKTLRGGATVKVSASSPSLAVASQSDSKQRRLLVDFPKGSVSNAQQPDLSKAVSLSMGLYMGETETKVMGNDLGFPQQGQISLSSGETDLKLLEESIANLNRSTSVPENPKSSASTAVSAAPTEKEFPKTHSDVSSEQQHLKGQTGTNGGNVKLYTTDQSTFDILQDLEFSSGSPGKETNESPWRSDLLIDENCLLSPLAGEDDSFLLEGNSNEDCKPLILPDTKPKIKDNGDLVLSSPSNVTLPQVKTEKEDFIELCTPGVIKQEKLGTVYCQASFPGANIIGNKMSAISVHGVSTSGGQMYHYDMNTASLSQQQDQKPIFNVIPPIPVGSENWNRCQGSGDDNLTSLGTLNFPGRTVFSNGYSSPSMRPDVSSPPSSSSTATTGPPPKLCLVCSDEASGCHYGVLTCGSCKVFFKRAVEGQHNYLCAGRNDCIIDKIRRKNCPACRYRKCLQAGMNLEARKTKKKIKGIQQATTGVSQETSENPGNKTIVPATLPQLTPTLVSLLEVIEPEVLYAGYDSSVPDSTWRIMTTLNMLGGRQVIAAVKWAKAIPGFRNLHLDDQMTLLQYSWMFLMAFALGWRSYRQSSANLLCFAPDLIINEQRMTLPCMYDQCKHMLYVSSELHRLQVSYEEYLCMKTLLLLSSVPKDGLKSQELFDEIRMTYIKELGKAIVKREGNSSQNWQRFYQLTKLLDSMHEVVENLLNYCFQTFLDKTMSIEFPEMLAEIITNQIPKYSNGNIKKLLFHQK
Summary of the method: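 Quantitative HTS using CellSensor MMTV-bla HeLa cells in charcoal/dextran-treated serum; compounds tested up to 92 uM. After 18 h at 37 C, CCF4 dye reported reporter induction.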

[6] = target: DNA dC->dU-editing enzyme APOBEC-3G (Homo sapiens) (UniProt Q9HC16); assay: qHTS for inhibitors of Vif-A3G interactions: Validation (AID 588379); note: 0% is about no effect
Chain of DNA dC->dU-editing enzyme APOBEC-3G (Homo sapiens) (Q9HC16 whole entry, looked up): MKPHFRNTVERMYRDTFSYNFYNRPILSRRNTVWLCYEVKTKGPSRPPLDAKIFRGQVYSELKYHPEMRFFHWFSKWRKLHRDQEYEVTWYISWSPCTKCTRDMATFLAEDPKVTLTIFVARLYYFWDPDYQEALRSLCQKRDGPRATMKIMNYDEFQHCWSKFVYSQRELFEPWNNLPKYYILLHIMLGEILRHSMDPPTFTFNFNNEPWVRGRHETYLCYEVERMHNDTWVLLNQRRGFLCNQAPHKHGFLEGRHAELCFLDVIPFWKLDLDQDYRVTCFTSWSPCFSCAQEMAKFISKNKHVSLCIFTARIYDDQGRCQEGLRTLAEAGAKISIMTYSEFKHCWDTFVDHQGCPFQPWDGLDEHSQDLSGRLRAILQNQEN
Summary of the method: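 Yellow fluorescence (Ex 488, Em 500-530) of Vif-coexpressing HeLa A3G-eYFP cells, scanned by Acumen cytometer, reports blocked A3G degradation. Cells plated at 700/well overnight at 37 deg C before compound addition, then a further overnight compound incubation at 37 deg C.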

[7] = target: Estrogen receptor (Homo sapiens) (UniProt P03372); assay: qHTS assay for small molecule antagonists of estrogen receptor alpha signaling (AID 588513; active = well fitted curve in the direction sought with a large enough effect in the signal ratio, with a control signal flat, not every such curve was filed as active; the % refers to the signal ratio; note: % is set by controls: 0 for no effect and ±100 for the full control effect)
Chain of Estrogen receptor (Homo sapiens) (P03372 whole entry, looked up): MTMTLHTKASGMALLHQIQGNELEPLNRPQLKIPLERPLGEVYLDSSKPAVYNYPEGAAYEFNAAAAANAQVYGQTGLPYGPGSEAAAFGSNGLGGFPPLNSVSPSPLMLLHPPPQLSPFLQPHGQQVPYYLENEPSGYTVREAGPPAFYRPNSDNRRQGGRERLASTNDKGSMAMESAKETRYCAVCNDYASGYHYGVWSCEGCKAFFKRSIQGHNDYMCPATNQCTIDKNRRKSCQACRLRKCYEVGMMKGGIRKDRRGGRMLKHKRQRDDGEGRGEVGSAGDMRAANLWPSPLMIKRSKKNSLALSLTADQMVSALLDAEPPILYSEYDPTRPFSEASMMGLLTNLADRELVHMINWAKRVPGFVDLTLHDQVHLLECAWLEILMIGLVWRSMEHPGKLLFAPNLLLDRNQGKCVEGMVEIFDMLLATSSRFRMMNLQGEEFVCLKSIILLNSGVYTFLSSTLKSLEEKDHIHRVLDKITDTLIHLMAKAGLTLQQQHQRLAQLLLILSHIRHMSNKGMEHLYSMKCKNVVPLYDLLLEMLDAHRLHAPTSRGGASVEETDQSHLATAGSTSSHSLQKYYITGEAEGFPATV
Summary of the method: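 ER-alpha-UAS-bla GripTite HEK 293 cells in medium with 2% charcoal/dextran-treated FBS were preincubated 4 h at 37 C, dosed with compound (1:2 titration), stimulated with 0.5nM 17-beta-estradiol for 18 h, then read by CCF4 beta-lactamase fluorescence.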

O=c1[nH]c2cc(Cl)c(Cl)cc2[nH]c1=O
inactive: Potency [1] | Potency [2] | Potency [3] | Potency [4]

O=C(c1ccc(OCCCc2cnc[nH]2)cc1)C1CC1
inactive: Potency [1] | Potency [2] | Potency [3] | Potency [4]

Fc1cccc(/C=N/N=C/c2cccc(F)c2)c1
inactive: Potency [1] | Potency [2] | Potency [3] | Potency [4]

O=C(CCCCCN1CCN(c2ccccc2-c2ccccc2)CC1)NC1CCCc2ccccc21 (stereo not given)
inactive: Potency [1] | Potency [2]
active: Potency [3] 15.8 µM | Potency [4] 20 µM

NC[C@@H]1O[C@H](C23CC4CC(CC(C4)C2)C3)Cc2c1ccc(O)c2O
active: Potency [3] 31.6 µM | Potency [4] 20 µM
inactive: Potency [1] | Potency [2]

O=C(O)/C=C/C(O)c1ccc(Cl)cc1 (stereo not given)
inactive: Potency [1] | Potency [2] | Potency [3] | Potency [4]

CNC(=O)[C@H]1O[C@@H](n2cnc3c(NCc4ccc(N)cc4)ncnc32)[C@H](O)[C@@H]1O
inactive: Potency [1] | Potency [2] | Potency [3] | Potency [4]

CN1CC(=O)N/C1=N/C(=O)Nc1cccc(Cl)c1
inactive: Potency [1] | Potency [2] | Potency [3] | Potency [4]

Cc1ccc(C(=O)O[C@H](C(=O)O)[C@@H](OC(=O)c2ccc(C)cc2)C(=O)O)cc1 (tested in a mixture with another compound)
inactive: Potency [1] | Potency [2] | Potency [3] | Potency [4]

CC(=O)SCC[N+](C)(C)C
inactive: Potency [1] | Potency [2] | Potency [3] | Potency [4]

O=C(O)CCCC[C@@H]1CCSS1
inactive: Potency [1] | Potency [2] | Potency [3] | Potency [4]

NC(=O)C1=CN(C2OC(COP(=O)(O)OP(=O)(O)OC[C@H]3O[C@@H](n4cnc5c(N)ncnc54)[C@H](OP(=O)(O)O)[C@@H]3O)C(O)C2O)C=CC1 (stereo not given in full)
inactive: Potency [1] | Potency [2] | Potency [3] | Potency [4]

OC[C@H]1O[C@@H](n2cnc3c(NC4CCCCC4)ncnc32)[C@H](O)[C@@H]1O
inactive: Potency [1] | Potency [2] | Potency [3] | Potency [4]

CCCCC#Cc1nc(NC)c2ncn([C@@H]3O[C@H](CO)[C@@H](O)[C@H]3O)c2n1
inactive: Potency [1] | Potency [2] | Potency [3] | Potency [4]

Nc1nc(Nc2ccccc2)nc2c1ncn2[C@@H]1O[C@H](CO)[C@@H](O)[C@H]1O
inactive: Potency [1] | Potency [2] | Potency [3] | Potency [4]

CC(C)Cc1ccc([C@H](C)C(=O)O)cc1
inactive: Potency [1] | Potency [2] | Potency [3] | Potency [4]

CCNC(=O)[C@H]1O[C@@H](n2cnc3c(N)nc(NCCc4ccc(CCC(=O)O)cc4)nc32)[C@H](O)[C@@H]1O
inactive: Potency [1] | Potency [2] | Potency [3] | Potency [4]

O=C(O)CC1CCCc2ccccc2C1O (stereo not given)
inactive: Potency [1] | Potency [2] | Potency [3] | Potency [4]

Oc1ccccc1O
inactive: Potency [1] | Potency [2] | activation [5] -6.14%

Nc1ncnc2c1c(I)cn2[C@@H]1C[C@H](N)[C@@H](O)[C@H]1O
active: Potency [4] 10 µM
inactive: Potency [1] | Potency [2]

Clc1ccc(N2CCN(Cc3c[nH]c4ncccc34)CC2)cc1
active: Potency [2] 50.1 µM
inactive: Potency [1] | Potency [3] | Potency [6]

O=S(=O)(c1cccc2c(I)cccc12)N1CCCNCC1
inactive: Potency [1] | Potency [2]
active: Potency [4] 12.6 µM

c1cnc2c(c1)ccc1cccnc12
inactive: Potency [1] | Potency [2]
active: Potency [4] 3.55 µM

CCCN(CC1CC1)c1nc(C)nc(Nc2c(Cl)cc(Cl)cc2Cl)c1Cl
inactive: Potency [1] | Potency [2] | Potency [3] | Potency [4] | Potency [6]

CN1CCC[C@H]1c1cccnc1
inactive: Potency [1] | Potency [2] | Potency [3] | Potency [4] | Potency [6] | outcome [7]

COc1ccccc1N1CCN(CCN(C(=O)c2ccc(I)cc2)c2ccccn2)CC1
inactive: Potency [1] | Potency [2] | Potency [4]

C[C@@H](CN1CCC(Cc2ccccc2)CC1)[C@@H](O)c1ccc(O)cc1
inactive: Potency [1] | Potency [2] | Potency [3] | Potency [4] | Potency [6]

O=C(O)[C@@H]1C[C@@H](C(=O)O)N1
inactive: Potency [1] | Potency [2] | Potency [3] | Potency [4] | Potency [6]

COc1cc2nc(N3CCN(C(=O)OCc4ccccc4)C(C(=O)NC(C)(C)C)C3)nc(N)c2cc1OC (stereo not given)
inactive: Potency [1] | Potency [2] | Potency [4]
